Assay [1] can be described thus: qHTS assay to identify small molecule antagonists of the retinoid-related orphan receptor gamma (ROR-gamma) signaling pathway - cell viability counter screen (AID 1159520). Further: nearly all actives have a fitted effect of over 50% in size. Further: potency means the concentration at half of the fitted maximal effect. The method in brief:
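Tet-on ROR gamma CHO cells were given compounds for 2 hr, then doxycycline hyclate at 1 uM final, and incubated 16 hr at 37 C. Viability was measured as ATP content by CellTiter-Glo luminescence.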

The target in assay [2] is Nuclear receptor ROR-gamma (Homo sapiens) (UniProt P51449). The assay is described as follows: qHTS assay to identify small molecule antagonists of the retinoid-related orphan receptor gamma (ROR-gamma) signaling pathway (AID 1159521; further: nearly all actives have a fitted effect of over 50% in size; further: potency means the concentration at half of the fitted maximal effect). The procedure, abridged:
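CHO Tet-on RORγ, RORE-luc reporter. Cpd 2 h pre-incubation, then dox hyclate 1 uM final, 16 h, 37 C/5% CO2. ONE-Glo luminescence; decrease = antagonist.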
On the technique in general: Quantitative high-throughput screening tests each substance at several concentrations.

The nature of assay [3]: qHTS assay to identify small molecule agonists of the AP-1 signaling pathway - cell viability counter screen (AID 1159525; calls by dose curve; further: nearly all actives have a fitted effect of over 55% in size; further: potency means the concentration at half of the fitted maximal effect). The method in brief: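 Same-well cytotoxicity counter screen of the Tox21 10K library in ME-180 cells. The readout is ATP-dependent luminescence after 5 h compound treatment. Data are normalised to DMSO and tetra n-octyl ammonium bromide controls.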

The nature of assay [4]: qHTS assay to identify small molecule antagonists of the peroxisome proliferator-activated receptor delta (PPARd) signaling pathway - cell viability counter screen (AID 743213). Further: nearly all actives have a fitted effect of over 50% in size. Further: potency means the concentration at half of the fitted maximal effect. The procedure, abridged:
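CellTiter-Glo was added to PPARd-bla HEK293H wells following 17 h compound treatment in the presence of 300 nM L165041. Luminescence was recorded after 30 min at room temperature.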

A short description of assay [5]: qHTS assay to identify small molecule agonists of the farnesoid-X-receptor (FXR) signaling pathway - cell viability counter screen (AID 743218). Further: nearly all actives have a fitted effect of over 45% in size. Further: potency means the concentration at half of the fitted maximal effect. The method in brief:
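Same-well cytotoxicity check on FXR-UAS-bla HEK 293T cells: 5 h attachment, 16 h compound at 37 C, CellTiter-Glo luminescence read at room temperature after 30 min.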

Assay [6] in a line: qHTS assay to identify small molecule antagonists of the farnesoid-X-receptor (FXR) signaling pathway - cell viability counter screen (AID 743221; active means well fitted cell-killing curve with a large enough effect in the repeat runs, not every such curve was filed as active; further: nearly all actives have a fitted effect of over 50% in size; further: potency means the concentration at half of the fitted maximal effect). The procedure, abridged: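 Luminescence from CellTiter-Glo measures cytotoxicity in GeneBLAzer FXR-UAS-bla HEK 293T cells. Cells were exposed to compounds with 50 uM chenodeoxycholic acid (final) for 16 h at 37 C, in wells also used for the reporter readout.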

The nature of assay [7]: qHTS assay to identify small molecule agonists of the vitamin D receptor (VDR) signaling pathway - cell viability counter screen (AID 743224). Further: nearly all actives have a fitted effect of over 50% in size. Further: potency means the concentration at half of the fitted maximal effect. The method in brief: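 Counter screen for cytotoxicity: VDR-bla cells at 2,000 cells/well, 16 h compound exposure, then CellTiter-Glo luminescence after the beta-lactamase measurement.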
The nature of assay [8]: qHTS assay to identify small molecule antagonists of the vitamin D receptor (VDR) signaling pathway - cell viability counter screen (AID 743225). Further: nearly all actives have a fitted effect of over 50% in size. Further: potency means the concentration at half of the fitted maximal effect. The method in brief: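 Read-out: CellTiter-Glo luminescence measured 30 min after reagent addition at room temperature. Cells were VDR-bla HEK 293T exposed 16 h at 37C, 5% CO2, to compound with 3 nM final calcitriol agonist.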
A short description of assay [9]: qHTS assay to identify small molecule agonists of the endoplasmic reticulum stress response signaling pathway - cell viability counter screen (AID 1159517; calls by dose curve; further: nearly all actives have a fitted effect of over 50% in size; further: potency means the concentration at half of the fitted maximal effect). The method in brief: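 Steps: seed 1,500 ESRE-bla HeLa cells per well; incubate overnight at 37 C, 5% CO2; add compounds in DMSO for 5 hr; run FRET substrate 2 hr RT; add CellTiter-Glo, wait 30 min, read luminescence.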

In assay [10] the target is Peroxisome proliferator-activated receptor delta (Homo sapiens) (UniProt Q03181). The assay is described as follows: qHTS assay to identify small molecule agonists of the peroxisome proliferator-activated receptor delta (PPARd) signaling pathway (AID 743212; calls by dose curve). The method in brief:
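Read-out: beta-lactamase FRET fluorescence after 2 h room-temperature incubation with LiveBLAzer B/G substrate. Cells were HEK293H carrying a UAS-bla reporter for PPARd, treated at 37 C with DMSO-dissolved compounds.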

For assay [11] the target is unchanged. Nature of the assay: qHTS assay to identify small molecule antagonists of the peroxisome proliferator-activated receptor delta (PPARd) signaling pathway (AID 743215; active means well fitted inhibition curve with a large enough effect in the signal ratio in the repeat runs, not every such curve was filed as active; the % refers to the signal ratio;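 further: cells stimulated with agonist L165041 at 300 nM final during compound exposure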; further: potency means the concentration at half of the fitted maximal effect). The procedure, abridged: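 Screen format: qHTS, antagonist mode. HEK293H PPARd-bla cells received compound and 300 nM L165041 (final), 17 h, 37 C. Beta-lactamase detected via FRET substrate fluorescence, 2 h, room temperature.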

The target in assay [12] is Bile acid receptor (Homo sapiens) (UniProt Q96RI1). The assay is described as follows: qHTS assay to identify small molecule antagonists of the farnesoid-X-receptor (FXR) signaling pathway (AID 743217; active means well fitted inhibition curve with a large enough effect in the signal ratio in the repeat runs, not every such curve was filed as active; the % refers to the signal ratio). The procedure, abridged: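 Quantitative HTS, beta-lactamase reporter format: FXR-UAS-bla HEK 293T cells co-treated 16 h at 37 °C with compounds and 50 uM final chenodeoxycholic acid, then read by B/G FRET fluorescence.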

The target is the same in assay [13]. Nature of the assay: qHTS assay to identify small molecule agonists of the farnesoid-X-receptor (FXR) signaling pathway (AID 743220; active means well fitted activation curve with a large enough effect in the signal ratio in the repeat runs, not every such curve was filed as active; the % refers to the signal ratio). The method in brief: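 FXR-UAS-bla HEK 293T cells carrying a UAS-driven beta-lactamase reporter were plated for 5 h at 37C/5% CO2, then exposed to DMSO-dissolved Tox21 10K compounds for 16 h at 37C. A LiveBLAzer B/G FRET substrate was loaded for 2 h at room temperature before fluorescence reading.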

Assay [14] in a line: qHTS assay to identify small molecule agonists of the AP-1 signaling pathway (AID 1159526; calls by dose curve).
For assay [15], the target named is Retinoic acid receptor RXR-alpha (Homo sapiens) (UniProt P19793). The assay is described as follows: qHTS assay to identify small molecule agonists of the RXR signaling pathway (AID 1159527; calls by dose curve; further: nearly all actives have a fitted effect of over 35% in size). The method in brief:
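Read-out: beta-lactamase FRET ratio (405 nm excitation, 460 and 530 nm emission) after 2 hr substrate loading at room temperature. Cells were RXR-alpha-UAS-bla HEK 293T treated with compounds for 16 hr in 2% charcoal-stripped FBS medium.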

A short description of assay [16]: qHTS assay to identify small molecule agonists of the peroxisome proliferator-activated receptor delta (PPARd) signaling pathway - cell viability counter screen (AID 743211). Further: nearly all actives have a fitted effect of over 55% in size. The method in brief:
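HEK293H PPARd-bla, 3000 cells/well; 5 h preincubation 37C/5% CO2; cpd in DMSO, 17 h 37C; B/G FRET substrate 2 h RT; CellTiter-Glo 30 min RT, luminescence.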

The target of assay [17] is Vitamin D3 receptor (Homo sapiens) (UniProt P11473). Nature of the assay: qHTS assay to identify small molecule agonists of the vitamin D receptor (VDR) signaling pathway (AID 743222; calls by dose curve). The method in brief: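 Using LiveBLAzer B/G FRET detection, agonism was scored in VDR-bla cells exposed overnight (16 h, 37C) to DMSO-dissolved compounds; substrate incubation was 2 h at room temperature.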

Values joined by “and” are separate entries in the source; they are usually repeats but may differ in a detail not shown here. Equal entries are not always repeated. Records with an inconclusive call do not appear. Active and inactive are the calls of the source. Unless noted, the call rests on the fitted dose curve; in most records, active means well fitted curve in the direction sought with a large enough effect in the repeat runs; inconclusive means weak or mixed curves; inactive means no such curve, though single readings can be large; an effect the other way counts as inactive or inconclusive.

Peroxisome proliferator-activated receptor delta (Homo sapiens), sequence (Q03181 whole entry, looked up): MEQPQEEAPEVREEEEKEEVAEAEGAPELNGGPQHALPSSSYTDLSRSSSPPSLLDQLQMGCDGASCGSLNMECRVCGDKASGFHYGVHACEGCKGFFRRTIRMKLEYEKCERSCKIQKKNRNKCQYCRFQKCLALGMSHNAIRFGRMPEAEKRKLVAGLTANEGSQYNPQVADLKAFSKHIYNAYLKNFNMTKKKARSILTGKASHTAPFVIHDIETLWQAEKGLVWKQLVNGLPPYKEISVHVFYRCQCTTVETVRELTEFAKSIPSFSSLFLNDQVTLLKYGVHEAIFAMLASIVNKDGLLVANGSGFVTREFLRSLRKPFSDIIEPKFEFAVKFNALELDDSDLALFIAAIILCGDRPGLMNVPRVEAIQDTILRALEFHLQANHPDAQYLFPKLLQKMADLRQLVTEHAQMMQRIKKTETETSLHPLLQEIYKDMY
Bile acid receptor (Homo sapiens), sequence (Q96RI1 whole entry, looked up): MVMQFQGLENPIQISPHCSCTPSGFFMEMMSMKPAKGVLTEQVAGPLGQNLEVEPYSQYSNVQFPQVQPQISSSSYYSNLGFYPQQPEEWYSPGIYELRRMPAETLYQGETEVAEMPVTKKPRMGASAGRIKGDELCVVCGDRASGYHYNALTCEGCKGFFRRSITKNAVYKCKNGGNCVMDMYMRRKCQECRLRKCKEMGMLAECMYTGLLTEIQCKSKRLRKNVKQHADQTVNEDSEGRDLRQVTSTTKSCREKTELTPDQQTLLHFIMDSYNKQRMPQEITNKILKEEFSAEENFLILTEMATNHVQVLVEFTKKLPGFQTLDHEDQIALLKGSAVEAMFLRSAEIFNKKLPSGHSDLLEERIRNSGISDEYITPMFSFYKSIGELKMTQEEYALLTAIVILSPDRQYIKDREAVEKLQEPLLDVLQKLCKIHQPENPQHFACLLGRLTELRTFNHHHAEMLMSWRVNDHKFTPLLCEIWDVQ
Retinoic acid receptor RXR-alpha (Homo sapiens), sequence (P19793 whole entry, looked up): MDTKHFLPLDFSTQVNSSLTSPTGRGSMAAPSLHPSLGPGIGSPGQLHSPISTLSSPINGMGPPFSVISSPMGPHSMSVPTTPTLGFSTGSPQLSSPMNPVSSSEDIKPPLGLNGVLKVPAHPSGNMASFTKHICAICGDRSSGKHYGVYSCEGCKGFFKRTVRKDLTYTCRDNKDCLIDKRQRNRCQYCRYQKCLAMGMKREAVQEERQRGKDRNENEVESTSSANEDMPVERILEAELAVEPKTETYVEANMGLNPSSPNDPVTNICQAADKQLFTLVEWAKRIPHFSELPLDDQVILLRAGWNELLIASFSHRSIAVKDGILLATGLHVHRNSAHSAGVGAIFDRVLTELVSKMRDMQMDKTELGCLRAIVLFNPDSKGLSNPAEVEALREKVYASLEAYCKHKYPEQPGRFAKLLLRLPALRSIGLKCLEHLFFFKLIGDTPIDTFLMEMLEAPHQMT
Vitamin D3 receptor (Homo sapiens), sequence (P11473 whole entry, looked up): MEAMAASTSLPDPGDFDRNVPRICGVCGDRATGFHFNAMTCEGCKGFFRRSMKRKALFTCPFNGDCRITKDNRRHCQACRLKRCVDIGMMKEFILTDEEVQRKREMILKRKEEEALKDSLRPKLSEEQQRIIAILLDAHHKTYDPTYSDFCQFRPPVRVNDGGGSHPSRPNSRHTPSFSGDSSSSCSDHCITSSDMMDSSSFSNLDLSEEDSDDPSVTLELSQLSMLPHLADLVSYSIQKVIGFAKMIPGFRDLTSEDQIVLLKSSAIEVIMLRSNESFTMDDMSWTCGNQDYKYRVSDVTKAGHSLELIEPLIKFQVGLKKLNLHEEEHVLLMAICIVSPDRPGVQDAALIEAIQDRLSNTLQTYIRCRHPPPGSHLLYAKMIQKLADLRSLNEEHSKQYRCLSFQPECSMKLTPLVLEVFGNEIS

Regarding `O=C1C=CC(=O)c2ccccc21`, the Potency was 3.44 µM (active) in assay [1], 1.54 µM (active) in assay [2] and 15.5 µM (active) in assay [3].

On to `CCCCCCCCCCCCCCCC[N+](C)(C)C`, for which the Potency in assay [4] is 21.1 µM (active) and 3.89 µM (active); in assay [5], 14.9 µM (active) and 43.6 µM (active); in assay [6], 23.7 µM (active) and 49 µM (active); in assay [7], 21.1 µM (active) and 24.5 µM (active); in assay [8] it was 21.1 µM (active) and 21.9 µM (active) and 23.9 µM (active); in assay [9] it was 23.7 µM (active) and 43.6 µM (active). For the same compound, the Potency is 7.42 µM (active) and 12.2 µM (active) and 5.96 µM (active) in assay [2]; 49 µM (active) and 26.8 µM (active) in assay [3].

Take `C[CH2][Hg][N]1C(=O)C2C(C1=O)C1(Cl)C(Cl)=C(Cl)C2(Cl)C1(Cl)Cl` (stereo not drawn): the figures for the Potency in assay [1], in [2] and in assay [3] were 3.66 µM (active), 2.31 µM (active) and 6.57 µM (active), respectively.

For `Clc1ccc(COC(Cn2ccnc2)c2ccc(Cl)cc2Cl)cc1` (stereo not drawn), the Potency was 40.7 µM (active) and 24.4 µM (active) in assay [4]; 32.3 µM (active) and 19.4 µM (active) and 26.6 µM (active) in [5]; 40.7 µM (active) and 17.3 µM (active) and 26.6 µM (active) in assay [6]; 20.4 µM (active) and 13.7 µM (active) and 26.6 µM (active) in [7]; 45.7 µM (active) and 48.8 µM (active) in [8]; 61.4 µM (active) in [9]. For the same compound, the Potency in [1] is 45.3 µM (active) and 60.9 µM (active); in assay [2], 45.3 µM (active) and 30.5 µM (active) and 23.7 µM (active); in assay [3], 54.7 µM (active) and 23.9 µM (active).

As for `CC(Cc1ccc(C(C)(C)C)cc1)CN1C[C@@H](C)O[C@@H](C)C1` (stereo partly drawn), the Potency result in [10], in assay [4], in assay [11], in [12], in assay [6] and in [8] was “inactive” throughout. Further, the Potency entry in [9], in assay [2], in assay [3] and in assay [14] was “inactive” throughout. The compound was classed as inactive in assay [13].

Regarding `CC(=O)OC1(c2ccccc2)CCN(CCc2ccccc2)CC1`, the Potency result in assay [10], in [4], in assay [11], in [5], in assay [6] and in assay [7] was “inactive” each time. The Potency result in assay [8], in assay [9], in assay [1] and in assay [3] was “inactive” in each case. The result in [15] was inactive.

`Nc1ccc(Sc2ccc(N)cc2)cc1`: the Potency result in [16], in [17], in assay [7], in [9], in assay [1] and in assay [2] was “inactive” in each case. Further, the Potency result in assay [3] is “inactive”. Moreover, the compound was classed as inactive in assay [13].

Consider `NC(=O)CCl`, for which the Potency entry in assay [1], in [2] and in assay [3] was “inactive” each time.

As to `CC(=O)C(Cl)(Cl)Cl`, the Potency result in assay [12], in [5], in assay [6], in assay [9] and in assay [3] was “inactive” in each case. The Potency in assay [2] is 9.35 µM (active).

With `c1ccc(Nc2ccc3ccccc3c2)cc1`, the Potency entry in assay [10], in assay [4], in assay [11], in [12], in assay [5] and in assay [6] was “inactive” in each case. Also, the Potency result in assay [7], in assay [8], in [9] and in assay [2] was “inactive” throughout. Further, the compound was called inactive in [13] and in assay [15]. Besides, the Potency in assay [3] was 48.7 µM (active).

Regarding `CCOP(=S)(OCC)SCS(=O)(=O)C(C)(C)C`, the Potency entry in assay [1], in [2] and in assay [3] was “inactive” each time.

Regarding `CC(=O)/C=C/c1ccc2c(c1)OCO2`, the Potency result in assay [4], in [5], in assay [6], in assay [7], in assay [8] and in [9] was “inactive” in each case. Besides, the Potency entry in [2] and in assay [14] was “inactive” throughout. Moreover, the Potency in assay [11] was 43.9 µM (active). Also, the outcome in [13] was inactive.

The values are drawn from PubChem BioAssay (Tox21).
